The values below come from PubChem BioAssay (NCI).

Some test systems named below: HCT-15 colon; HT29 colon; SNB-75 CNS; SNB-19 CNS; U251 CNS; PC-3 prostate; SK-MEL-5 melanoma; UACC-62 melanoma; LOX IMVI melanoma; SK-MEL-28 melanoma; SK-MEL-2 melanoma; EKVX NSCLC; SN12C renal; UO-31 renal; TK-10 renal; ACHN renal; CAKI-1 renal; A498 renal; CCRF-CEM leukemia; MOLT-4 leukemia.
Common to all, as to experiment: NCI-60 one-dose screen, 48 h (100 = growth as untreated, 0 = no growth, -100 = all killed)
Common to all, as to conditions: 10 µM unless noted

About 83,000 compounds went through this panel and 20% of them were active in at least one assay; those are over-represented in the sample as a whole.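 How to read the values: 0–100, growth inhibition (40 = 60% inhibited); 0, no net growth; -100 to 0, cell death (-40 = 40% of starting cells died; -100 = all dead).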 Values without a mark were called inactive. Active and inactive are the calls of the source. Rule for the calls: active = growth percent below 10; inactive = the rest.

With `O=C1NC(=S)NC(=O)C1=Cc1cccc(C=C2C(=O)NC(=S)NC2=O)c1`, the growth was 105% with HCT-15 colon; 104% in the experiment with HT29 colon; 98.9% in the experiment on SNB-75 CNS; 98.9% with SNB-19 CNS; 114% in the experiment with U251 CNS; 104% with PC-3 prostate. The growth with SK-MEL-5 melanoma is 100%; in the experiment with UACC-62 melanoma, 101%; in the experiment on LOX IMVI melanoma, 102%; in the experiment with SK-MEL-28 melanoma, 110%; in the experiment with SK-MEL-2 melanoma it was 108%; in the experiment with EKVX NSCLC, 99.9%. The growth in the experiment with SN12C renal was 95.3%; with UO-31 renal, 91%; with TK-10 renal, 104%; in the experiment on ACHN renal, 113%; in the experiment on CAKI-1 renal, 93.9%; in the experiment on A498 renal, 93.1%. Moreover, the growth in the experiment with CCRF-CEM leukemia is 99.3%; in the experiment with MOLT-4 leukemia, 102%.

For `NC(=O)C1(N2CCCCC2)CCN(CCCC(=O)c2ccc(F)cc2)CC1`, the growth in the experiment with HCT-15 colon was 93.6%; in the experiment with HT29 colon, 5.09% (active); with SNB-75 CNS, 23.5%; in the experiment with SNB-19 CNS, 32.3%; with U251 CNS it was 23.2%; with PC-3 prostate, 30.2%. The growth in the experiment on SK-MEL-5 melanoma was 4.4% (active); in the experiment on UACC-62 melanoma, 29.3%; in the experiment with LOX IMVI melanoma, 42.4%; in the experiment with SK-MEL-28 melanoma it was 51.7%; with SK-MEL-2 melanoma, 13.9%; in the experiment with EKVX NSCLC it was 59.2%. Further, the growth with SN12C renal was 43.3%; with UO-31 renal it was 88.9%; in the experiment with TK-10 renal it was 88.2%; in the experiment on ACHN renal, 90.9%; in the experiment on CAKI-1 renal it was 91.7%; in the experiment with A498 renal it was 32.8%. The growth in the experiment on CCRF-CEM leukemia is 0.142% (active); in the experiment on MOLT-4 leukemia it was 26.8%.

As to `COc1ccc(-c2nc(SC(C)C)nc(NNC(N)=O)c2C#N)cc1`, the growth in the experiment on HCT-15 colon is 58.6%; in the experiment on HT29 colon it was 106%; with SNB-75 CNS, 59.1%; with SNB-19 CNS it was 89%; with U251 CNS, 93.5%; with PC-3 prostate it was 75.9%. Moreover, the growth is 89.1% with SK-MEL-5 melanoma; 85.8% in the experiment on UACC-62 melanoma; 76.7% in the experiment with LOX IMVI melanoma; 93% with SK-MEL-28 melanoma; 92.9% in the experiment with SK-MEL-2 melanoma; 99.2% in the experiment on EKVX NSCLC. Besides, the growth in the experiment on SN12C renal was 83.9%; with UO-31 renal it was 68.2%; in the experiment on TK-10 renal, 97.1%; with ACHN renal, 90.1%; in the experiment with CAKI-1 renal, 72.2%; in the experiment with A498 renal it was 90.2%. Also, the growth with CCRF-CEM leukemia was 88.3%; in the experiment on MOLT-4 leukemia it was 78.6%.

Regarding `COc1cc(-c2nc3occn3c2-c2ccnc(NCCNS(=O)(=O)c3ccc(Cl)cc3)n2)ccc1F`, the growth in the experiment with HCT-15 colon was 74.7%; in the experiment with HT29 colon it was 53.1%; with SNB-75 CNS, 69.1%; in the experiment with SNB-19 CNS, 91.6%; in the experiment on U251 CNS it was 90%; with PC-3 prostate, 56.4%. Also, the growth with SK-MEL-5 melanoma is 66.1%; in the experiment on UACC-62 melanoma, 57.1%; in the experiment on LOX IMVI melanoma, 81.9%; in the experiment with SK-MEL-28 melanoma it was 102%; in the experiment with SK-MEL-2 melanoma, 71.9%; in the experiment with EKVX NSCLC it was 78.1%. Moreover, the growth was 71.5% with SN12C renal; 36.4% in the experiment with UO-31 renal; 89% in the experiment on TK-10 renal; 77.7% with ACHN renal; 60.9% with CAKI-1 renal; 62.3% in the experiment on A498 renal. Besides, the figures for the growth in the experiment with CCRF-CEM leukemia and in the experiment on MOLT-4 leukemia were 60.9% and 54%, respectively.

In the case of `Cc1c(C2=CCCCC2)c2ccccn2c1C(=O)c1cccc(S(=O)(=O)N2CCOCC2)c1`, the growth was 83.9% in the experiment with HCT-15 colon; 59.5% with HT29 colon; 57.8% in the experiment on SNB-75 CNS; 101% with SNB-19 CNS; 91.4% with U251 CNS; 71.1% in the experiment with PC-3 prostate. The growth in the experiment with SK-MEL-5 melanoma was 104%; in the experiment with UACC-62 melanoma it was 77.7%; in the experiment on LOX IMVI melanoma, 89.1%; with SK-MEL-28 melanoma, 101%; in the experiment with SK-MEL-2 melanoma, 91.8%; with EKVX NSCLC, 68.7%. Also, the growth was 99.8% in the experiment with SN12C renal; 56.8% in the experiment on UO-31 renal; 71.5% with TK-10 renal; 93.4% in the experiment with ACHN renal; 59.6% in the experiment with CAKI-1 renal; 116% with A498 renal. Also, the growth is 81.5% with CCRF-CEM leukemia and 82.6% in the experiment with MOLT-4 leukemia.

In the case of `COc1ccc(-c2cnc(N)nc2-c2ccc(OC)cc2O)cc1`, the growth is 101% with HCT-15 colon; 85.6% in the experiment on HT29 colon; 91.5% in the experiment on SNB-75 CNS; 99.6% in the experiment with SNB-19 CNS; 92.2% in the experiment with U251 CNS; 92% in the experiment on PC-3 prostate. For the same compound, the growth in the experiment with SK-MEL-5 melanoma is 104%; with UACC-62 melanoma, 93.4%; in the experiment with LOX IMVI melanoma it was 86.1%; in the experiment on SK-MEL-28 melanoma, 104%; in the experiment with SK-MEL-2 melanoma it was 112%; in the experiment with EKVX NSCLC, 96.8%. Further, the growth was 98.5% with SN12C renal; 70.2% in the experiment on UO-31 renal; 99.1% in the experiment with TK-10 renal; 87.9% with ACHN renal; 86.5% in the experiment on CAKI-1 renal; 99.8% with A498 renal. Moreover, the values for the growth in the experiment with CCRF-CEM leukemia and in the experiment with MOLT-4 leukemia were 82.4% and 77.2%, respectively.

With `COc1ccc(NC(=O)c2sc3nc(C)c(C(=O)c4ccc(OC)cc4)cc3c2N)cc1`, the growth is 35.8% in the experiment on HCT-15 colon; 7.92% (active) in the experiment with HT29 colon; 21.2% in the experiment on SNB-75 CNS; 65.2% in the experiment on SNB-19 CNS; 39.7% in the experiment with U251 CNS; 56.4% in the experiment with PC-3 prostate. Also, the growth in the experiment with SK-MEL-5 melanoma was 35.1%; with UACC-62 melanoma it was 46.1%; in the experiment on LOX IMVI melanoma, 54.2%; with SK-MEL-28 melanoma, 64.9%; in the experiment with SK-MEL-2 melanoma, 23%; with EKVX NSCLC it was 68.5%. The growth in the experiment on SN12C renal is 63.8%; with UO-31 renal, 45.5%; in the experiment with TK-10 renal it was 55%; with ACHN renal it was 82.8%; in the experiment on CAKI-1 renal, 42.6%; in the experiment on A498 renal, -3.91% (active). Moreover, the growth in the experiment on CCRF-CEM leukemia is 36%; with MOLT-4 leukemia, 27.5%.

Regarding `Cc1ccc2[nH]c(=S)n(-c3ccc(S(=O)(=O)Nc4ccc(Cl)nn4)cc3)c(=O)c2c1`, the growth was 101% in the experiment on HCT-15 colon; 103% in the experiment on HT29 colon; 97.8% with SNB-75 CNS; 97.5% with SNB-19 CNS; 100% in the experiment with U251 CNS; 103% in the experiment with PC-3 prostate. The growth in the experiment on SK-MEL-5 melanoma was 101%; in the experiment on UACC-62 melanoma it was 98.5%; in the experiment on LOX IMVI melanoma it was 100%; in the experiment on SK-MEL-28 melanoma it was 108%; in the experiment with SK-MEL-2 melanoma, 106%; in the experiment with EKVX NSCLC, 97.8%. Moreover, the growth in the experiment on SN12C renal is 96.9%; in the experiment on UO-31 renal, 85.2%; in the experiment with TK-10 renal, 100%; with ACHN renal it was 104%; in the experiment with CAKI-1 renal, 90.6%; in the experiment on A498 renal it was 92.1%. Besides, the growth with CCRF-CEM leukemia and in the experiment with MOLT-4 leukemia was 100% throughout.
